Measured values taken from PubChem BioAssay.
Active and inactive are the calls of the source.

What was measured:
[1] = test system: Plasmodium falciparum Sir2 (PF13_0152, Sir2A); assay: Plasmodium falciparum Sir2A binding compounds – biochemical, small-molecule microarray, 635 nm fluorescence, primary screen (AID 1098); conditions: fluorescence 635 nm, higher = more signal;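 note: score merges spot fluorescence intensity with its signal-to-noise ratio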
[2] = probe aDKK1 binding to arrayed compounds – biochemical, biotinylated probe, 635/667 nm fluorescence, primary screen (AID 1099); conditions: small-molecule microarray, higher = more signal;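 note: score merges 667nm spot fluorescence with signal to noise across triplicate slides; reference of the scale not given here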
[3] = probe aCHRDL2 binding to arrayed compounds – biochemical, biotinylated probe, 635/667 nm fluorescence, primary screen (AID 1100); conditions: small-molecule microarray, higher = more signal
[4] = change in splice reporter luminescence, either direction, cell-based, HEK293, spliceosome inhibition project, primary screen (AID 1101); conditions: HEK293 splicing luciferase reporter, 24 h, higher = more signal, called active from +8 up or from −8 down;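 note: HEK293 cells carrying a splicing-competent luciferase reporter gene; test concentration not given here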
[5] = target: Fibroblast growth factor 10 (Homo sapiens) (UniProt O15520); assay: compounds binding fibroblast growth factor 10 – biochemical, small-molecule microarray, 635 nm fluorescence, primary screen (AID 1102); conditions: FGF10 binding, fluorescence 635 nm, higher = more signal
Sequence of Fibroblast growth factor 10 (Homo sapiens) (O15520 whole entry, looked up): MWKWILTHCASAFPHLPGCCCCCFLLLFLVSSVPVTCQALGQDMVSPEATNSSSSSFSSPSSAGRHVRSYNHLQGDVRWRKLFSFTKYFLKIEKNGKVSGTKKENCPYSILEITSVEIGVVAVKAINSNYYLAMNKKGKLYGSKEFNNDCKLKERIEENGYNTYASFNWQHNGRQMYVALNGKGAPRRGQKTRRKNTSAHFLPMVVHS

[6] = test system: glycogen synthase kinase-3 (GSK3A per assay name; protocol says GSK3B); assay: compounds binding glycogen synthase kinase-3 – biochemical, small-molecule microarray, 635 nm fluorescence, GSK3A, primary screen (AID 1103); conditions: fluorescence 635 nm, higher = more signal; note: the record names both GSK3A and GSK3B
[7] = target: Epidermal growth factor receptor (Homo sapiens) (UniProt P00533); assay: compounds binding epidermal growth factor receptor – biochemical, small-molecule microarray, 635 nm fluorescence, primary screen (AID 1104); conditions: EGFR binding, higher = more signal;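 note: score merges 667 nm emission intensity with spot signal to noise over triplicate slides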
Sequence of Epidermal growth factor receptor (Homo sapiens) (P00533 whole entry, looked up): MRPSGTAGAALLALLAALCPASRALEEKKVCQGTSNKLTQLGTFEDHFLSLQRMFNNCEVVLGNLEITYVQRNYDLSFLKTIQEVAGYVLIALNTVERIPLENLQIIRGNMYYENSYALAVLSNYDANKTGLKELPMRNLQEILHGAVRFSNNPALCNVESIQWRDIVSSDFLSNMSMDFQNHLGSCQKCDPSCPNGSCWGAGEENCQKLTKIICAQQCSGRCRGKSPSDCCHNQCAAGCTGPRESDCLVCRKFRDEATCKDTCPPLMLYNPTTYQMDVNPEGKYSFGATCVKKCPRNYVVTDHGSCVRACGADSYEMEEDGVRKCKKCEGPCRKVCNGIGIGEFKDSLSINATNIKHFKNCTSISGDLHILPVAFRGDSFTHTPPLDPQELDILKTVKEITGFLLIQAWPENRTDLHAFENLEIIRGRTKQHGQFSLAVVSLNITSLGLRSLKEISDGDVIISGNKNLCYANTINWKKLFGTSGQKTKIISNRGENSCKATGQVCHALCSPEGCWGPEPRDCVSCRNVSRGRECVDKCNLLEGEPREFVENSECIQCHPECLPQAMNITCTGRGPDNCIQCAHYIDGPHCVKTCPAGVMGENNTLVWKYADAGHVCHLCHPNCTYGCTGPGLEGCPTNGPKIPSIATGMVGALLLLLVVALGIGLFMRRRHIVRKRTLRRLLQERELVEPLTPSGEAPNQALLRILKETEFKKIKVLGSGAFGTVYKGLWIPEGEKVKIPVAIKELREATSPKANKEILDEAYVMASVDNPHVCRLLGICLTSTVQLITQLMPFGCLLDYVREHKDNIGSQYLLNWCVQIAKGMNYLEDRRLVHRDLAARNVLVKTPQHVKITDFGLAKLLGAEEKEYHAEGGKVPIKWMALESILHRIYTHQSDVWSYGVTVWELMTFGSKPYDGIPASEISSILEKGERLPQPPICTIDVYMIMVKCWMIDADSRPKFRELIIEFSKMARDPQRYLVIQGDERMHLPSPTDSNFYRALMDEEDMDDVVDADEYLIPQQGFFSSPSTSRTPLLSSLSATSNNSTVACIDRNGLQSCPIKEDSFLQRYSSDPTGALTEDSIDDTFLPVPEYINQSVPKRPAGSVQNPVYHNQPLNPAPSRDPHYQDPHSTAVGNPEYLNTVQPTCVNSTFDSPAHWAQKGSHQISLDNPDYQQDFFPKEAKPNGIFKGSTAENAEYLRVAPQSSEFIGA

[8] = target: Follistatin-related protein 3 (Homo sapiens) (UniProt O95633); assay: compounds binding follistatin-related protein 3 – biochemical, small-molecule microarray, 635 nm fluorescence, primary screen (AID 1105); conditions: FSTL3 binding, higher = more signal;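 note: score merges emission near 667 nm and signal to noise per printed spot across three slides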
Sequence of Follistatin-related protein 3 (Homo sapiens) (O95633 whole entry, looked up): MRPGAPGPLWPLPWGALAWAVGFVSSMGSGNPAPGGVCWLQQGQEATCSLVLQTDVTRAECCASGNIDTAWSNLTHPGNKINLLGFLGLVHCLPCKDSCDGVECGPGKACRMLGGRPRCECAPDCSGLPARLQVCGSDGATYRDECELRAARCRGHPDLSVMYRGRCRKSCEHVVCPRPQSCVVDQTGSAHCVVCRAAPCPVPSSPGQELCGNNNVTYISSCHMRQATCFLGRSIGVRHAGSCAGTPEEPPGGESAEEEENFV

[9] = target: Dickkopf-related protein 1 (Homo sapiens) (UniProt O94907); assay: small molecules binding DKK1 protein – biochemical, small-molecule microarray, 635 nm fluorescence scan, primary screen (AID 1106); conditions: higher = more signal;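 note: score merges emission near 667 nm with signal to noise over three replicate slides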
Sequence of Dickkopf-related protein 1 (Homo sapiens) (O94907 whole entry, looked up): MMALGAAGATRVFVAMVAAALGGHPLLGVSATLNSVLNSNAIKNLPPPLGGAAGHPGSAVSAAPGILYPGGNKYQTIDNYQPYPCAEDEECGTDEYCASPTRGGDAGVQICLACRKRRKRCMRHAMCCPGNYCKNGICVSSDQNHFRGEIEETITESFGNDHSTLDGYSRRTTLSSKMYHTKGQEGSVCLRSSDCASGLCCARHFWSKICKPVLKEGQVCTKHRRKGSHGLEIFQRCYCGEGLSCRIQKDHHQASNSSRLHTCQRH

[10] = test system: Inhibin beta A chain (activin A); assay: small molecules binding activin A – biochemical, small-molecule microarray, 635 nm fluorescence scan, primary screen (AID 1107); conditions: INHBA, higher = more signal;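 note: mouse activin A protein probed at 4.33 µg/mL on printed slides; score merges bound-protein fluorescence near 667 nm with spot signal-to-noise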

Structure (SMILES)	composite z-score [1]	composite z-score [2]	composite z-score [3]	z-score [4]	composite z-score [5]	composite z-score [6]	composite z-score [7]	composite z-score [8]	composite z-score [9]	composite z-score [10]
CCOc1cc(C(O)C2C=CC3C(=O)N(c4ccccc4)C(=O)C3N2Nc2ccc([N+](=O)[O-])cc2)ccc1O (stereo not given)	1.33	-0.0703	-0.129	-0.214 (inactive)	0.575	0.757	0.317	0.429	0.0577	0.199
COCCOC(=O)N1C(=O)[C@@]2(c3cc(C#CCC(C(=O)OC)C(=O)OC)ccc31)[C@H](C(=O)N1CCN(c3ncccn3)CC1)[C@H]1C(=O)O[C@H](c3ccccc3)[C@H](c3ccccc3)N1[C@@H]2c1ccc(OCCO)cc1	1.56	-0.0747	0.0277	-0.923 (inactive)	0.699	1.1	0.275	0.626	-0.0047	0.149
CC(=O)C1=CCC(c2ccccc2)N(S(=O)(=O)c2ccc(C)cc2)C1 (stereo not given)	1.4	0.196	0.469	0.0149 (inactive)	0.586	0.258	0.255	1.01	0.0538	1.12
[N-]=[N+]=Nc1ccccc1[C@@H]1OC(c2ccc(OCCCO)cc2)=N[C@]1(CCS(=O)(=O)c1ccccc1)C(=O)N1CCOCC1	1.43	1.04	0.994	-0.4 (inactive)	1.37	1.09	0.569	1.36	0.14	1.58
C=CCNC(=O)[C@H]1[C@@H]2C(=O)O[C@@H](c3ccccc3)[C@@H](c3ccccc3)N2[C@@H](c2ccc(O)cc2)[C@]12C(=O)N(C(=O)OCCOC)c1ccc(C#CCCO)cc12	1.29	0.303	0.272	0.271 (inactive)	1.18	0.713	-0.248	-0.0994	-0.0705	0.681
COC(=O)C[C@@H]1C[C@H](C)[C@]2(O1)C(=O)N(Cc1ccccc1)c1ccc(NC(C)=O)cc12	0.0968	-0.148	-0.448	0.247 (inactive)	0.603	0.141	0.324	0.389	0.355	0.4
CC(C)C(=C=CC[C@H](O)c1ccccc1OCCO)C[C@H](O)c1ccccn1	1.62	0.0012	-0.203	-0.705 (inactive)	0.764	0.559	-0.536	-0.0639	-0.0832	0.407
COc1ccc(CCNC(=O)[C@@H]2c3ccccc3C(=O)N(Cc3ccc(OC(F)(F)F)cc3)[C@H]2c2ccc(CO)cc2)cc1	1.7	0.0658	0.396	0.0514 (inactive)	0.719	0.965	-0.227	0.251	-0.204	0.258
COC(=O)c1ccc(C(O)C2C=CC3C(=O)N(C)C(=O)C3N2NC(=O)OC(C)(C)C)o1 (stereo not given)	0.66	0.49	0.266	1.26 (inactive)	0.558	0.483	0.557	0.622	-0.0526	0.399
O=C1C2C=CC(C(O)c3ccc(B(O)O)cc3)N(Nc3ccccc3)C2C(=O)N1c1ccccc1 (stereo not given)	-0.0545	0.82	0.634	-0.451 (inactive)	-0.322	-1.15	-0.134	-0.593	-0.502	1.16
O=C1C[C@]2(c3ccc([N+](=O)[O-])cc3)C(=O)N(CC(F)(F)F)c3cc(CO)ccc3[C@H]2N1CC12CC3CC(CC(C3)C1)C2	1.75	-0.157	0.115	0.452 (inactive)	0.0399	0.284	-0.736	0.23	0.301	0.36
CC(C)C[C@@H]1NC(=O)[C@H]2C[C@@H](C(=O)NCCCCCCNC(=O)CS)[C@@H](c3cccc(OCCO)c3)N2C1=O	1.54	0.0362	-0.139	-0.576 (inactive)	1.39	1.27	1.23	1.49	1.94	0.525
C=C[C@@H](COC(C)=O)N(Cc1ccc([N+](=O)[O-])cc1)S(=O)(=O)c1ccc(Br)cc1	0.566	0.965	0.992	-0.807 (inactive)	0.599	0.283	0.292	0.352	-0.0075	0.663
CCOC(=O)C[C@H]1[C@H](OC(=O)c2ccc(-c3ccccc3)cc2)[C@@H](NC(=O)Cc2ccc(OC)cc2)c2cc(OCCCO)ccc2N1C(=O)c1ccc2ccccc2n1	0.042	0.593	0.294	-1.05 (inactive)	0.181	0.267	-0.127	0.367	0.0289	0.827
CN(C)CCCCNC(=O)[C@H]1C[C@H]2C(=O)N[C@@H](Cc3ccccc3)C(=O)N2[C@H]1c1ccc(O)cc1	0.725	-0.0299	-0.0646	-1.03 (inactive)	1.4	1.2	0.425	1.39	1.5	-0.44
O=C(CS)NCCCCCCNC(=O)[C@@H]1C[C@@H]2C(=O)N3CCC[C@H]3C(=O)N2[C@@H]1c1ccc(O)cc1	0.425	-0.207	0.597	0.552 (inactive)	-0.252	0.691	-0.226	-0.32	0.17	-0.41
COCCOC(=O)N1C(=O)[C@@]2(c3cc(C#CCCO)ccc31)[C@H](c1ccccc1OCCO)N1[C@H](c3ccccc3)[C@H](c3ccccc3)OC(=O)[C@H]1[C@@H]2C(=O)N1CCN(c2ncccn2)CC1	0.55	0.75	0.537	-0.381 (inactive)	0.74	1.22	0.965	1.39	0.682	0.617

Structure (SMILES)	composite z-score [1]	composite z-score [2]	composite z-score [3]	z-score [4]	composite z-score [5]	composite z-score [6]	composite z-score [7]	composite z-score [8]	composite z-score [9]	composite z-score [10]
CCOC(=O)C[C@H]1[C@H](OC(=O)c2ccc(C(=O)c3ccccc3)cc2)[C@@H](NC(=O)C2CCCCC2)c2cc(OCCCO)ccc2N1C(=O)c1ccccc1	0.348	-0.0675	-0.0333	0.062 (inactive)	0.398	0.628	0.122	0.165	0.126	0.559
Cc1c(NC(=O)CC#N)c(=O)n(-c2ccccc2)n1C	0.345	-0.274	-0.47	0.933 (inactive)	0.118	0.526	0.322	0.367	0.273	-0.256
COC(=O)[C@@]1(Cc2ccc(F)cc2)[C@H]2c3cc(C(=O)N(C)C)n(CCc4ccccn4)c3C[C@H]2CN1C(=O)c1ccccc1	0.219	0.849	0.312	-3.62 (inactive)	0.355	1.36	0.472	0.869	0.41	0.403
N#Cc1ccc(NN2C(C(O)c3cccs3)C=CC3C(=O)N(c4ccccc4)C(=O)C32)cc1 (stereo not given)	0.15	-0.0705	-0.25	-0.626 (inactive)	1.18	0.349	0.55	0.642	-0.271	0.207
O=C1N(CCS(=O)(=O)c2ccccc2)Cc2ccccc2[C@H]2OC(c3ccc(OCCCO)cc3)=N[C@@]12CCS(=O)(=O)c1ccccc1	1.55	0.883	1.13	-0.872 (inactive)	1.03	0.916	0.423	0.411	0.13	1.03
Cc1ccc(S[C@]2(C(=O)NCCN3CCOCC3)CC(=O)N(Cc3cc(C(F)(F)F)cc(C(F)(F)F)c3)[C@@H]2c2ccc(CO)cc2I)cc1	1.4	0.104	0.868	-2.04 (inactive)	-0.743	-0.799	-0.981	-0.492	-1.34	0.551
O=c1oc(-c2ccccc2)nc2cc(Br)ccc12	0.486	-0.184	-0.493	-0.288 (inactive)	0.312	0.838	0.448	0.582	0.508	-0.0295
COCCOC(=O)N1C(=O)[C@@]2(c3cc(C#CCNC(N)=O)ccc31)[C@H](c1ccccc1OCCO)N1[C@H](c3ccccc3)[C@H](c3ccccc3)OC(=O)[C@H]1[C@@H]2C(N)=O	0.806	0.117	0.106	-0.265 (inactive)	0.848	0.786	0.528	1.26	0.439	0.719
COC(=O)[C@@]1(Cc2ccccc2)[C@H]2c3cc(C(=O)N(C)C)n(Cc4cc(C)n(C)n4)c3C[C@H]2CN1C(=O)c1ccccc1	1.32	0.866	0.947	-1.26 (inactive)	0.0408	0.764	0.3	0.642	-0.72	1.11
COC(=O)c1ccc(OC)c(/C=C\CC(OC(C)=O)c2ccccc2)c1 (stereo not given)	-0.22	-0.146	0.0946	-0.582 (inactive)	-0.207	0.147	0.643	0.137	0.305	1.89
COc1ccc([Si](C)(C)[C@H]2[C@H](CCn3cc([C@H](O)c4ccccc4)nn3)O[C@@]3(C(=O)N(Cc4cccc(N5CCC5=O)c4)c4ccccc43)[C@@H]2C)cc1	1.32	-0.144	-0.206	-1.4 (inactive)	0.66	-0.113	-0.0533	-0.108	-0.0723	0.714
C=C(C(=O)CC[C@H](OC(C)=O)c1ccc(OCCO)cc1)C(C)C	-0.478	-0.267	-0.906	-3.58 (inactive)	1.37	-0.479	0.982	0.876	2.01	-0.0025
COc1cc(C(O)C2C=CC3C(=O)N(c4ccccc4)C(=O)C3N2Nc2ccc(C#N)cc2)cc(OC)c1OC (stereo not given)	1.4	1.45	1.34	1.22 (inactive)	1.17	1.33	-0.209	1.25	-0.536	0.0506
CN(C)CCCCCCNC(=O)[C@H]1C[C@H]2C(=O)N[C@@H](CCCCN)C(=O)N2[C@H]1c1ccc(O)cc1	2.14	2.83	1.71	0.509 (inactive)	1.29	1.48	1.6	1.65	2.15	1.45
CCCCC(O)C1C=CC2C(=O)N(C3CCCCC3)C(=O)C2N1Nc1ccc(OC)cc1 (stereo not given)	0.637	0.298	0.948	-0.221 (inactive)	0.517	1.28	-0.0301	1.12	-0.517	0.943
COc1ccc(C#Cc2ccc3c(c2)[C@]2(C(=O)N3)[C@H](c3ccc(O)cc3)N3[C@H](c4ccccc4)[C@H](c4ccccc4)OC(=O)[C@H]3[C@@H]2C(=O)N2CCCCCCC2)cc1	1.39	2.69	1.52	-0.844 (inactive)	1.22	1.33	1.18	1.61	1.61	1.78
